In PubChem BioAssay (NCATS):
Inconclusive results are not listed. Activity calls are given as the source filed them. Unless noted, calls come from the whole dose curve; as a rule, active = well fitted curve in the direction sought with a large enough effect; inconclusive = small, poorly fitted or top-dose-only effect, or another doubt; inactive = no such curve, though single readings can be large; an effect the other way counts as inactive or inconclusive.

How the values were obtained:
[1] = qHTS for Inhibitors of Plasmodium falciparum (DD2) proliferation (AID 504314);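 note: parasite DNA measured by SYBR Green fluorescence after red cell lysis; plate controls were DMSO vehicle for no effect and artemisinin wells for full effect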
How it was run: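 SYBR Green growth assay: 72 h compound exposure of infected red cells (2.5% hematocrit, 0.3% parasitemia), then lysis and overnight dye staining, fluorescence 485/535 nm. Values scaled between DMSO and 0.29 uM artemisinin controls.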

[2] = qHTS for Inhibitors of Plasmodium falciparum (GB4) proliferation (AID 504315);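 note: 0% = DMSO vehicle and -100% = 0.29 µM artemisinin control; nearly all actives have a fitted effect of over 50% in size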
How it was run: (§1)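 Parasite growth measured as SYBR Green DNA fluorescence (ex 485, em 535 nm) after overnight lysis following 72 h culture at 37 °C, 0.3% parasitemia, 2.5% hematocrit. Values normalized against DMSO and 0.29 uM artemisinin controls, with plate-stack correction.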

[3] = qHTS for Inhibitors of Plasmodium falciparum (CP250) proliferation (AID 504320);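 note: plate controls were DMSO vehicle for no effect and 0.29 µM artemisinin control for full effect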
How it was run: as §1

[4] = target: Atrial natriuretic peptide receptor 1 (Homo sapiens) (UniProt P16066); experiment: Natriuretic polypeptide receptor (hNpr1) antagonism - Pilot CMLD screen (AID 1347052; calls by dose curve;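 note: HEK293 cells with hNpr1 stimulated by hNppA peptide at 0.1 nM; cGMP level read as GloSensor luciferase luminescence after agonist stimulation; series mostly up to about 9.2 µM; % is set by controls: 0 for no effect and ±100 for the full control effect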)
Chain of Atrial natriuretic peptide receptor 1 (Homo sapiens) (P16066 whole entry, looked up): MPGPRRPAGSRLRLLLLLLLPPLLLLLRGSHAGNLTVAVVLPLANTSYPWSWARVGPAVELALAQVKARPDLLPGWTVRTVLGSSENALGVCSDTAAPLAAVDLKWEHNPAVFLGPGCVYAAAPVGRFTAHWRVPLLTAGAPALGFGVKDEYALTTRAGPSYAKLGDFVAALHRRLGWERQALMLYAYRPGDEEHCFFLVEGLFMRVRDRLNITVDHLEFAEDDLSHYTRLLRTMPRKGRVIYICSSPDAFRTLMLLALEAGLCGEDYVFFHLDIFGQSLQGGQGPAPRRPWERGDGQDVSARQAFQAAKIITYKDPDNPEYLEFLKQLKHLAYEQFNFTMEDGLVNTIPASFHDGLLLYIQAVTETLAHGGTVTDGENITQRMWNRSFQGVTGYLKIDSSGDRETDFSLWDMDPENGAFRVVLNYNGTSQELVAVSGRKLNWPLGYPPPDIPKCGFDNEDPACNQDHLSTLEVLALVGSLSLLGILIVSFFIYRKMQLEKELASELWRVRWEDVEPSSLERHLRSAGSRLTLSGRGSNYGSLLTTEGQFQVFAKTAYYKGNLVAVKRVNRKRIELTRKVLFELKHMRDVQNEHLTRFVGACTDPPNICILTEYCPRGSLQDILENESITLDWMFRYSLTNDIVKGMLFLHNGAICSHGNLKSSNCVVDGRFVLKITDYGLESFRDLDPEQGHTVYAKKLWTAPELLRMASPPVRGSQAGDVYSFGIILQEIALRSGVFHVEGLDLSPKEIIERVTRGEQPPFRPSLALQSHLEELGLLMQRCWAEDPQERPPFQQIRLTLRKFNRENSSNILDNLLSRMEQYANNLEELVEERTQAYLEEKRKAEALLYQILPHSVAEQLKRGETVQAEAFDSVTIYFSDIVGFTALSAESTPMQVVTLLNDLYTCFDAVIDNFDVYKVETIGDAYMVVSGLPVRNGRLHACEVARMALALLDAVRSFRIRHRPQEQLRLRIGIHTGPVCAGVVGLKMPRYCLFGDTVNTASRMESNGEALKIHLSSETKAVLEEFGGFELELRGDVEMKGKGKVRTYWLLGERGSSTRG

COC(=O)C=C[C@H]1c2ccccc2[C@@H](OC)[C@@H]1C
inactive: Potency [1] | Potency [2] | Potency [3] | Potency [4]

COc1ccc2c(c1)CO[C@H]([C@H](O)CO)[C@H]2C=Cc1ccccc1
inactive: Potency [1] | Potency [2] | Potency [3] | Potency [4]

COc1cc(O)c(C(=O)C=Cc2ccccc2)c(O)c1
inactive: Potency [1] | Potency [2] | Potency [3] | Potency [4]

COC(=O)c1ccc(CN2C(=O)[C@]3(O[C@H](C)CC4=CCCC43)c3c(Br)cccc32)cc1 (some centres undefined)
inactive: Potency [1] | Potency [2] | Potency [3] | Potency [4]

C#CC1(O)C2C=C(OC)C(=O)C1C(c1ccccc1)C2C (centres undefined)
inactive: Potency [1] | Potency [2] | Potency [3] | Potency [4]

COc1ccc2c(c1)C(=O)[C@@H](OC(=O)NCCc1ccc(OC)c(OC)c1)[C@H](c1ccc(OC)c(Br)c1)O2
inactive: Potency [1] | Potency [2] | Potency [3] | Potency [4]

COC(=O)[C@@H]1CC[C@H](C)[C@@H](c2ccc(C)cc2)N1C(=O)c1ccc(C=NOC[C@@H](O)[C@H]2O[C@@H]3OC(C)(C)O[C@H]3[C@@H]2O)cc1
inactive: Potency [1] | Potency [2] | Potency [3] | Potency [4]

C=CCN1c2ccccc2[C@]23CCC(=O)N(CCCOC(C)C)C2=NC(C(=O)OC)=C(C(=O)OC)[C@H]13
inactive: Potency [1] | Potency [2] | Potency [3] | Potency [4]

COC(=O)CC=C1c2ccc3c(c2[C@@H](OC)[C@@H]1C)OCO3
inactive: Potency [1] | Potency [2] | Potency [3] | Potency [4]

CCOC(=O)CCN1C(=O)[C@@H]2[C@H]3[C@H](O)[C@H](O)CC(=NNC(=O)OCc4ccccc4)[C@@H]3CC[C@H]2C1=O
inactive: Potency [1] | Potency [2] | Potency [3] | Potency [4]

COC(=O)CCC(=O)OC1(C)C(=O)C=C2C=C(C3CC3)N(c3ccc(CO)cc3)C=C2C1=O (centres undefined)
inactive: activity, negative = inhibition [1] -5.46% [at 1.12 µM] | Potency [2] | Potency [3] | Potency [4]

C[C@@H]1CC[C@H]2C(=O)N(Cc3cccc([N+](=O)[O-])c3)C[C@@H](O)CN2[C@@H]1c1ccc(Br)cc1
inactive: Potency [1] | Potency [2] | Potency [3] | Potency [4]

COC(=O)N1[C@H]2CC[C@@]3(C)CC(=O)C[C@]1(C)C3c1ccccc12
inactive: Potency [1] | Potency [2] | Potency [3] | Potency [4]

CC(CCN1CCCCc2nc(C)c(C)cc21)=NO[C@H](C)c1cn([C@H](CO)Cc2ccccc2)nn1
inactive: Potency [1] | Potency [2] | Potency [3] | Potency [4]

CCN1C(=O)[C@@H]2[C@H]3[C@H](O)[C@H](O)CC(=NOC[C@H]4O[C@H](c5ccccc5)C=C[C@H]4Oc4ccc(OC)cc4)[C@@H]3CC[C@H]2C1=O
inactive: Potency [1] | Potency [2] | Potency [3] | Potency [4]

O=C(NCCOc1ccccc1)O[C@@H]1C(=O)c2cc(Br)ccc2O[C@H]1c1ccc2c(c1)OCO2
inactive: Potency [1] | Potency [2] | Potency [3] | Potency [4]

C#CCCCON=C1C[C@@H](O)[C@H](O)[C@H]2[C@@H]3C(=O)N(Cc4ccccc4)C(=O)[C@@H]3CC[C@H]12
inactive: Potency [1] | Potency [2] | Potency [3] | Potency [4]

COC(=O)C1=C(C(=O)OC)[C@@H]2N(C)c3ccccc3[C@@]23CCC(=O)N(CCCOC(C)C)C3=N1
inactive: Potency [1] | Potency [2] | Potency [3] | Potency [4]

C=C(C(C)=O)C(O)c1ccccc1 (centres undefined)
inactive: Potency [1] | Potency [2] | Potency [3] | Potency [4]

COC(=O)C1=C(C(=O)OC)[C@@H]2Nc3ccccc3[C@@]23C[C@@H](C(=O)OC)N(C(=O)N2CCNC2=O)C3=N1
inactive: Potency [1] | Potency [2] | Potency [3] | Potency [4]

COc1ccc2c(c1)[C@H](C=Cc1ccccc1)[C@@H]([C@H](O)CO)O2
inactive: Potency [1] | Potency [2] | Potency [3] | Potency [4]

COC(=O)CC=C1c2ccccc2C[C@H](OC)[C@@H]1C
inactive: Potency [1] | Potency [2] | Potency [3] | Potency [4]

Cc1cc2c(c(=O)o1)[C@H]1O[C@](c3ccsc3)(Cc3c1ccc1ccccc31)O2
inactive: Potency [1] | Potency [2] | Potency [3] | Potency [4]

C[C@@H]1CC2CCCC2[C@]2(O1)C(=O)Nc1ccccc12 (some centres undefined)
inactive: Potency [1] | Potency [2] | Potency [3] | Potency [4]

C=CC1=C2C=C(C3CC3)N(c3ccc(OC)cc3)C=C2C(=O)C(C)(OC(=O)c2ccco2)C1=O (centres undefined)
inactive: activity, negative = inhibition [1] 0.839% [at 1.12 µM] | Potency [2] | Potency [3] | Potency [4]

CCCC[C@]12Cc3cc(C#N)ccc3[C@H](O1)c1c(c3ccccc3oc1=O)O2
inactive: Potency [1] | Potency [2] | Potency [3] | Potency [4]

C#CCCCON=C1C[C@@H](O)[C@H](O)[C@H]2[C@@H]3C(=O)N(C4CCCCC4)C(=O)[C@@H]3CC[C@@H]12
inactive: Potency [1] | Potency [2] | Potency [3] | Potency [4]

CC=CC(=O)C[C@H]1CC[C@@H](C)[C@@H](CCO)O1
inactive: Potency [1] | Potency [2] | Potency [3] | Potency [4]

COC[C@H]1O[C@@H](c2c(OC)cc(OC)cc2OC)[C@H](OC)[C@@H](OC)[C@H]1OC
inactive: Potency [1] | Potency [2] | Potency [3] | Potency [4]

COc1ccc(O[C@H]2C=C[C@@H](c3ccccc3)O[C@H]2COC(=O)CCC(C)=NOC[C@@H](O)COCc2ccco2)cc1
inactive: Potency [1] | Potency [2] | Potency [3] | Potency [4]

C=CC[C@@H]1C=C[C@H](ON=C(C)CCN2CCCCc3nc(C)c(C)cc32)[C@H](CO)O1
inactive: Potency [1] | Potency [2] | Potency [3] | Potency [4]
